Source: PubChem BioAssay AID1508600 (Functional Genomics Laboratory (NCATS/FGL), 2020)
About 3,700 (7%) of roughly 53,000 sequences were called active.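 The calls were made as follows: active = gene knockdowns whose robust z-score for IL-1 alpha signal is at least 2 or at most -2, so actives lie on both sides; inactive = the rest.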 The entries come from a sample that favours actives as a whole.

Test: Components of the Cytosolic LPS Sensing Pathway: Gene Identification via Genome-wide siRNA Screen;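 also: robust z of the log signal after scaling to non-targeting control siRNA wells of the plate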
Conditions: RAW264.7 macrophages, IL-1a HTRF, actives lie on both sides, screened at 100 nM (by protocol), cells primed 5 h with Pam3CSK4 first
Summary of the method: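 Supernatant IL-1a by HTRF from RAW264.7 cells primed with Pam3CSK4 (5 hours) and transfected with LipidA (24 hour) after 48h siRNA knockdown at 100 nM; cell viability checked with CellTiter-Glo.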

z-score, inactive:
GGCAGUCUUAUAAUUCAUCTT against Zfp944 -1.08, GGAUGACCAAGAAUGGGAATT against Dap 0.341, GGAAACAGAUUUAAAGUGATT against Efcc1 1.03, GCUCUCACACCCUUAUGUATT against Nptn -1.45, AUCUCUCCUGUUCUAACACTT against Olfr26 -0.242, GGAUGCCCUUGUCACAAAGTT against Fbl 0.154, GGAGAUGCGAGUACAACUGTT against Ermn 0.479, CGGAUGAGGUUUCUUUUAUTT against Phkb 0.415, GGUGCUCACGUUUUUCUUATT against B3galnt1 0.348, GGUUAUGAUGGGACUUCUCTT against Tmem37 -1.34, GGAAGAGCCAGUGGUAUAATT against Ccdc171 0.164, CCCUUUCGAGGUGGUAAAATT against Slc25a21 0.11, GGAAAGCUUCAAAAUGGUGTT against Foxj2 -1.26, GGCCUUUAAUUUCUUACACTT against Akt1s1 -0.6, GGUCAUGGUUAUUUUGUUATT against Plekhg2 0.929, GGAGAUACAGGAUAUUAUUTT against Nme5 -0.0528, GGCUUAACAGAGAAACACCTT against Lrrc49 0.563, GGAAGUAUGAAAUUAUCAGTT against Car12 0.0371, GGAGUUGUCUACCAAAGUUTT against Reep5 0.609, GGGCUUCAUCAACUAUCUUTT against Spint1 1.03, GCAUACGUGUUCAAUGGUGTT against Ppef2 -0.541, GGCUGUGUAUUACUGCGCUTT against Vpreb2 -0.236, GCUUUUCCGCUUCUACCGGTT against Nrp -0.505, GGAACAAGAGAAUGAUGAATT against Col5a2 0.343, GCUGGAGAUGAUUGUCUGATT against Psmd8 -1.22, GGUUUGAAGAUGAUGCCUCTT against Nfkbil1 -0.848, GGAGAAAUGAAGGUAUACATT against Cert1 -1.12, GAGGGUGUGCAUUCUUCUATT against Olfr1242 -0.766, GCUUCUAAUUGGAGAUUGCTT against Bex3 -1.39, CCAAGAAAGACAGUAACUATT against 4930432K21Rik -0.986, GGCUCAAAGACUGAAUCCCTT against Recql4 0.309, GGGUAGUCACUCAAUAAAUTT against Pear1 -0.54, GGAUUUUGUUCUUCAUCCATT against Nedd4 -0.142, GCCUGACAUUGGGACAAAGTT against Trim34a 0.179, CCCUCGGUGCCUAAUAAAUTT against Hsd17b10 -0.0731, CCAAUUGUGAGAAGAGUGUTT against Cog7 -0.46, GGAUUAAAUGGUGGUGGAGTT against Dnajb6 -1.1, GGCAGGUGUUAAGGCUUCATT against Tas2r117 0.873, GGGCACUGACAAACGUAUUTT against Olfr433 -0.34, GCCAUCUACUCUUUAAAUATT against Pdha1 0.351, GGGCUCUGUGGAAAUCAUGTT against Rnf187 -0.043, GGAUCUAGGAGCUGAUUAUTT against Mecr -1.18, GGUUAUUUCUCUCUCCCUATT against Creld1 0.524, GGAACUCUUUUCCUAAAAUTT against Slco1a5 -0.838, GCAGCAUGAAUCACACCUUTT against Dtd2 -1.29, GGAAAGGAGAAGAGAAAUGTT against Scyl1 1.18, GGAAAAGCUACCUGUGUCATT against Tril -1.88, GGCUCCAAGCACUAAAUAATT against B130024G19Rik 0.168, CCUUAAUAAAUCUAGUGGCTT against Stmn3 -0.567, GGUGGACUUGUACCUCUUCTT against Tnks -0.0808, GGGAAGCCUUACUUAUUGGTT against Vmn1r53 1.25, GGAAAUCACGACCAUGGCGTT against Gtf2b 0.0198, GGAUGUAUAGGUUCAGCUGTT against Dph2 0.41, GGCAUUAAUAUGUCUGACUTT against Tada1 -0.0627, GCUAGUCUUAUGGACCAGATT against Eaf2 -0.764

z-score, active:
CGAUGUACUCCAUGUUGGGTT against Bpifb6 3.47, GCACGUAUGCUCUUUCUCATT against Pigw -2.52, GGUUUGAGAGUGGUAAUCUTT against Agbl3 2.17, GGACGACAGUGCAAAGCAUTT against Usb1 -2.33, GGGAAACACAAUUUACCUUTT against Elf1 3.18, CCCUCAAAGACCUGUACAUTT against Gm266 2.78, GGAUAUGCCUCCCUUGAUGTT against Gstt3 -2.4, GGUGGUACGCAGACUAAAUTT against Ulk1 2.94, CCAUGAGAACCUGAUGAAUTT against Pag1 -2.38, GGCAGCUGUAGAGGUGUUCTT against Haus7 2.36, CGGCGGUUUAAUGAAAAUATT against Cbfa2t2 -2.58, GCAAUGGUUUCGGCUACGATT against Hoxb3 2.18, CCCUCCACAGAUGAACACCTT against Lgals4 -2.02, GGUGGUAUCACCUCUAUCATT against Cfap52 -2.49
